The results in this text go back to PubChem BioAssay.

SMILES strings stand for the structures. Calls of active or inactive are those of the source.

A short description of test [1]: small molecules captured by biotinylated probe aFSTL3 – biochemical, small-molecule microarray, fluorescence 635/667, stem cell growth factor project, primary screen (AID 1064).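 Further: measures binding of the biotinylated anti-FSTL3 antibody to printed compounds.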 The conditions noted are these: higher = more signal.
Test [2] is described as follows: binders from COS7 lysate, DM2A8 probe, primary screen, torsin A project, cell lysate, small-molecule microarray, fluorescence 635/667 (AID 1065). To be noted: higher = more signal, COS7 lysate expressing mutant human TOR1A.
Test [3] is described as follows: small molecules captured by biotinylated probe aFGF2 – biochemical, small-molecule microarray, fluorescence 635/667, stem cell growth factor project, primary screen (AID 1067).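 Further: measures binding of biotinylated aFGF2 protein to printed compounds on slides; z-score merges feature fluorescence and signal-to-noise across triplicate slides.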 The conditions noted are these: higher = more signal.
A short description of test [4]: small molecules captured by biotinylated probe aFGF10 – biochemical, small-molecule microarray, fluorescence 635/667, stem cell growth factor project, primary screen (AID 1071).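 Further: score merges 667 nm spot intensity and signal to noise from triplicate slides.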 To be noted: higher = more signal.
In test [5] the target is Neurogenic locus notch homolog protein 2 (Homo sapiens) (UniProt Q04721). The experiment in a line: small molecules binding Notch2 protein – biochemical, small-molecule microarray, 635 nm fluorescence, stem cell growth factors, primary screen (AID 1073). The conditions noted are these: higher = more signal.
In test [6] the target is Pro-neuregulin-1, membrane-bound isoform (Homo sapiens) (UniProt Q02297). The experiment in a line: small molecules binding neuregulin-1 protein – biochemical, small-molecule microarray, fluorescence 635/667, psychiatric disease protein project, primary screen (AID 1075).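 Further: score combines 667 nm spot fluorescence with signal to noise.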 The conditions noted are these: NRG1 binding, 635 nm fluorescence, higher = more signal.
The test system of test [7] is Neuregulin-1 EGF-like domain. The experiment in a line: small molecules binding NRG1 EGF domain – biochemical, small-molecule microarray, 635 nm fluorescence, primary screen (AID 1081).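 Further: binding of the protein to compounds printed on small-molecule microarray slides.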 To be noted: higher = more signal.
Test [8] in a line: FRG1 expression reporter modulators in myotubes – cell-based, C2C12 myotubes, firefly/Renilla luciferase, luminescence, FRG1 inhibition for FSHD, primary screen (AID 1084). The conditions noted are these: FRG1 promoter luciferase, higher = more signal, called active from +8 up or from −8 down.
Test [9] in a line: small molecules captured by biotinylated probe aFST – biochemical, small-molecule microarray, fluorescence 635/667, stem cell growth factor project, primary screen (AID 1086).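 Further: score merges 667 nm fluorescence with signal-to-noise of each printed compound spot.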 The conditions noted are these: higher = more signal.
The nature of test [10]: binders of probe aHhip on microarray, primary screen, stem cell growth factor project, biochemical, small-molecule microarray, fluorescence 635/667 (AID 1087).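 Further: score merges spot fluorescence at 667nm with spot signal to noise ratio.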 To be noted: higher = more signal.

Chain of Pro-neuregulin-1, membrane-bound isoform (Homo sapiens) (Q02297 whole entry, looked up, the tested form may be a part, canonical isoform): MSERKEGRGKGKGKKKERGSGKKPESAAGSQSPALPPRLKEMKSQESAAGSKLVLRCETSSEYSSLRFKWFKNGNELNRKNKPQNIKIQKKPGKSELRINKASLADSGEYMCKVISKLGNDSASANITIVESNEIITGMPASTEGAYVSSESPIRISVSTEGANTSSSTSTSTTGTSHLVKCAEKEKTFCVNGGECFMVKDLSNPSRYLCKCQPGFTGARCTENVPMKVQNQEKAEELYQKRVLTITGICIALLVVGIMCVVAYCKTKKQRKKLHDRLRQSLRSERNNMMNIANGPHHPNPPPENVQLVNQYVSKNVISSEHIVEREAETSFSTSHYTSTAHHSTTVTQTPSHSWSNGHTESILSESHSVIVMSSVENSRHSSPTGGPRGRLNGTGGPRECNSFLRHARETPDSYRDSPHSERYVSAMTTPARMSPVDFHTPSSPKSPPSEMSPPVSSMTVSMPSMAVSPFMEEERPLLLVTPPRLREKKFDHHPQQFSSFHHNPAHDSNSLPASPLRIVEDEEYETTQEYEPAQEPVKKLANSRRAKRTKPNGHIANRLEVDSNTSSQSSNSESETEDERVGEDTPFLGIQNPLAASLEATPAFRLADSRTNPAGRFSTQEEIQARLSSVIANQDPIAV
Chain of Neurogenic locus notch homolog protein 2 (Homo sapiens) (Q04721 whole entry, looked up, canonical isoform): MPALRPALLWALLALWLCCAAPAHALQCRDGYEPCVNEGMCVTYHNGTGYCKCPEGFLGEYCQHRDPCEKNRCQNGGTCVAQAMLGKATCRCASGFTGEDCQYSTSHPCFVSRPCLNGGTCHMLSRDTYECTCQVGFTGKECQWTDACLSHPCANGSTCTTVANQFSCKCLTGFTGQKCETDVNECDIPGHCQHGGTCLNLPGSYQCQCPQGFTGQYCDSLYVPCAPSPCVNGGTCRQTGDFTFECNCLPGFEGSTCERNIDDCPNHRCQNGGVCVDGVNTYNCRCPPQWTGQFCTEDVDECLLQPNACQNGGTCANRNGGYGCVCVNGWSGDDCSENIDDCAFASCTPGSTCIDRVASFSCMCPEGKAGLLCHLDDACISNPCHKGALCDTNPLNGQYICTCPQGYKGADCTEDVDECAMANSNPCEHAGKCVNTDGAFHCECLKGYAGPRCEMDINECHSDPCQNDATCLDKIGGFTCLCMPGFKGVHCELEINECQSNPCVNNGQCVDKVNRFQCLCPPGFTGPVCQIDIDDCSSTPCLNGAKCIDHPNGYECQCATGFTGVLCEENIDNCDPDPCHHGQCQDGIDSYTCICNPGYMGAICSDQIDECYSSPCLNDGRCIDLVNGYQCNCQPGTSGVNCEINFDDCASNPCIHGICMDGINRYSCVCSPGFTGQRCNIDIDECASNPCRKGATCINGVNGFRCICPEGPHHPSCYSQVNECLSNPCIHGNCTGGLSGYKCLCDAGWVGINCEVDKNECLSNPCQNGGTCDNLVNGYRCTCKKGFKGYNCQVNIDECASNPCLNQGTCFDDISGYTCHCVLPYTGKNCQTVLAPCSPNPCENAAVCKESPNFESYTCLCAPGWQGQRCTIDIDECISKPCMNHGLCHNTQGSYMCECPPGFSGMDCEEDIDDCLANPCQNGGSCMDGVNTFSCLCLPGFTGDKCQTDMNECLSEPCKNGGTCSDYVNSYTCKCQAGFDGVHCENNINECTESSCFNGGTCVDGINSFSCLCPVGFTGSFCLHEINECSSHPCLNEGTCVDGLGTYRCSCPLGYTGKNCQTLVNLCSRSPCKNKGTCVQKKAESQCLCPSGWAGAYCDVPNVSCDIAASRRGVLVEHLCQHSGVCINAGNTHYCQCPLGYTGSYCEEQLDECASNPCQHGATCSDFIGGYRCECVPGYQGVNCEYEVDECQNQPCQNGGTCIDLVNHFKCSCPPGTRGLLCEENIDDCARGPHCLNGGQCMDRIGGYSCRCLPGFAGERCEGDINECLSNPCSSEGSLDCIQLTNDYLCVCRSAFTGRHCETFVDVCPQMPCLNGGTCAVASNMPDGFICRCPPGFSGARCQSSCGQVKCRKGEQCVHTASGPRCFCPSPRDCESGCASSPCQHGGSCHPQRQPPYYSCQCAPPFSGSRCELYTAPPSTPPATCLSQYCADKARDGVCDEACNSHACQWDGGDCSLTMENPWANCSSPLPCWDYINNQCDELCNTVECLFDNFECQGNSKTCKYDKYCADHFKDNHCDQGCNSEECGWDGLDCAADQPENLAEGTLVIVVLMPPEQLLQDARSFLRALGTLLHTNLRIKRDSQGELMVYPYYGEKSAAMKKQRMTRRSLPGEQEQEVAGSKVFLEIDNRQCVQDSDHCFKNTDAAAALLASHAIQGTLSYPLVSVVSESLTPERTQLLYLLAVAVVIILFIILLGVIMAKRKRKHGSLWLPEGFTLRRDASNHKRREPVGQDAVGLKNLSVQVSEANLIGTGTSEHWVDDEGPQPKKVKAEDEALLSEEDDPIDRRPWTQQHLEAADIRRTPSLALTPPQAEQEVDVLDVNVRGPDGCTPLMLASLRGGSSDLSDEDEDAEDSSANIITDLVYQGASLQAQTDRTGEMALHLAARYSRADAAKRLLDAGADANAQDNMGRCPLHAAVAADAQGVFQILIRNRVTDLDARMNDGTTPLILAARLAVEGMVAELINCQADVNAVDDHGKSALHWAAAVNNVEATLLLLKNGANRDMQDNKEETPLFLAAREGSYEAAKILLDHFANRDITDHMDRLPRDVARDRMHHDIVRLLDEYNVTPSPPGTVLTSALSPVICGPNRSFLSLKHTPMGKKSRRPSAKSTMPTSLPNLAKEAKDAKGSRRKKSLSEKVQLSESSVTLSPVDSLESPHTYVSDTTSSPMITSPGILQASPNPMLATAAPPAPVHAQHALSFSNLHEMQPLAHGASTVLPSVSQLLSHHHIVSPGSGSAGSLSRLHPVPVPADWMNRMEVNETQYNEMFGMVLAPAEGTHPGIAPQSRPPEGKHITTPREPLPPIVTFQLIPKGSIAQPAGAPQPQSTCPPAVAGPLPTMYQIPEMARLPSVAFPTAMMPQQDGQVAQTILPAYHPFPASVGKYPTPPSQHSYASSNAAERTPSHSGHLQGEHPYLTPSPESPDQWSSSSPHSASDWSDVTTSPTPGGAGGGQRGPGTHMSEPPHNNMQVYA

`COc1ccc(C(=O)Nc2cccc(CN3C(=O)[C@]4(O[C@H](CC(=O)N(CCO)Cc5ccccc5)[C@@H]([Si](C)(C)c5ccc(OC)cc5)[C@@H]4C)c4ccccc43)c2)cc1`: the composite z-score in [1] is -0.211; in [2], 0.333; in test [3], -0.0695; in [4], 0.792; in test [5], 0.784; in test [6], 0.61. Further, the composite z-score is 0.958 in test [7], -0.16 in [9] and 0.2 in test [10]. The z-score in [8] was -1.07 (inactive).

Take `COc1cc(Cc2cc3c(c(CCc4ccccc4)n2)[Si](C(C)C)(C(C)C)O[C@H]3c2ccccc2)cc(OC)c1OC`: the composite z-score in test [1] is 0.962; in [2], -0.133; in test [3] it was -0.0454; in [4], 0.169; in test [5], -0.285; in test [6], -0.499. The figures for the composite z-score in [7], in test [9] and in test [10] were -0.44, -0.273 and -0.0102, respectively. For the same compound, the z-score in test [8] is -0.149 (inactive).

As for `C[C@]1(C(=O)O)c2ccccc2C(=O)N(Cc2cc(C(F)(F)F)cc(C(F)(F)F)c2)[C@H]1c1ccc(CO)cc1`, the composite z-score in [1] was -0.0018; in test [2] it was -0.48; in test [3], -0.152; in test [4], 0.159; in [5], -0.0211; in [6] it was -0.179. For the same compound, the composite z-score in test [7] was 0.0653; in [9], 0.192; in test [10], -0.236. In addition, the z-score in [8] was 0.192 (inactive).

For the compound `CCCCCCc1nc(Cc2cc(OC)c(OC)c(OC)c2)c(C)c2c1[Si](C(C)C)(C(C)C)OC2`, the composite z-score in [1] is -0.491; in test [2], 0.0293; in test [3], -0.0328; in test [4], -0.0482; in test [5], -0.0366; in test [6], -0.186. The composite z-score in test [7] was 0.105; in test [9] it was -0.0696; in test [10] it was -0.274. The z-score in test [8] is -0.474 (inactive).

Turning to `C=CCNC(=O)[C@H]1[C@@H]2C(=O)O[C@@H](c3ccccc3)[C@@H](c3ccccc3)N2[C@@H](c2ccc(O)cc2)[C@]12C(=O)Nc1ccccc12`, the composite z-score was 0.318 in test [1]; 0.111 in [2]; -0.0628 in [3]; -0.519 in test [4]; -1.15 in test [5]; 0.992 in [6]. Further, the results for the composite z-score in [7], in [9] and in test [10] were 1.09, -0.228 and 0.0749, respectively. Further, in test [8], the z-score is -2.15 (inactive).

With `C=C(C(=O)CC[C@@H](OC(=O)c1ccccc1-c1ccccc1C(=O)O)c1cccc(OCCO)c1)C(C)C`, the composite z-score is -0.308 in test [1]; 2.23 in [2]; -0.0577 in [3]; 1.22 in [4]; 0.234 in [5]; 0.535 in test [6]. Further, the composite z-score is -0.141 in test [7], -0.156 in [9] and 0.154 in test [10]. The z-score in test [8] was 0.345 (inactive).

`COCCOC(=O)N1C(=O)[C@@]2(c3cc(C#CC4=CCCCC4)ccc31)[C@H](C(=O)N1CCCCCCC1)[C@H]1C(=O)O[C@H](c3ccccc3)[C@H](c3ccccc3)N1[C@@H]2c1ccccc1OCCO`: the composite z-score stood at 2.57 in [1]; 0.571 in [2]; 0.0328 in test [3]; 0.271 in test [4]; 1.08 in test [5]; 1.11 in test [6]. Moreover, the composite z-score came to 1.18 in test [7], 2.04 in test [9] and 0.33 in test [10]. In addition, the z-score in [8] was 0.927 (inactive).

Consider `O=C1C2C=CC(C(O)C(c3ccccc3)c3ccccc3)N(Nc3ccccc3F)C2C(=O)N1c1ccccc1` (stereo not given), for which the composite z-score in test [1] was -0.117; in test [2], 0.975; in test [3], 0.11; in test [4] it was 1.03; in test [5], 1.63; in test [6] it was 1.76. Besides, the results for the composite z-score in [7], in [9] and in test [10] were 1.32, 1.5 and -0.121, respectively. Besides, the z-score in [8] was -0.243 (inactive).

With `O=C(O)C1=CC[C@H]2C(=O)N(c3ccccc3)C(=O)[C@@H]12`, the composite z-score in [1] is 0.115; in test [2], -0.037; in [3], 0.0601; in [4], 0.676; in test [5] it was 1.58; in test [6] it was 0.42. The composite z-score was 1.16 in test [7], 0.914 in test [9] and 0.0749 in [10]. In test [8], the z-score is -0.127 (inactive).

`CCCC[C@@H](O)C1=C(C)Cn2c(=O)n(-c3ccccc3)c(=O)n2[C@H]1CO`: the composite z-score in test [1] is -0.571; in test [2], -0.0827; in test [3] it was -0.092; in test [4], 0.361; in test [5], -0.362; in test [6] it was -0.773. In addition, the composite z-score is -0.151 in test [7], -0.378 in test [9] and 0.0053 in test [10]. The z-score in test [8] is -0.755 (inactive).

With `CC(C)[Si](C#Cc1ccccc1)(O[C@H](c1ccccc1)c1cn(Cc2ccccc2)nn1)C(C)C`, the composite z-score in test [1] is -0.527; in [2], 0.884; in test [3], -0.123; in [4], 0.76; in test [5], 0.534; in test [6] it was 0.8. In addition, the results for the composite z-score in [7], in test [9] and in [10] were 1.28, 0.0643 and 0.107, respectively. Moreover, the z-score in [8] is 0.92 (inactive).

In the case of `COC(=O)[C@@]1(Cc2ccc(F)cc2)[C@H]2c3cc(C(=O)N(C)C)n(Cc4ccsc4Br)c3C[C@H]2CN1C(=O)c1ccccc1`, the composite z-score was 2.25 in [1]; -0.3 in test [2]; 0.915 in [3]; 1.01 in test [4]; 1.83 in [5]; 1.88 in [6]. In addition, the composite z-score is 0.529 in test [7], 2.68 in test [9] and 3.87 in [10]. Also, in [8], the z-score was 1.94 (inactive).

As to `COC(=O)[C@]1(Cc2ccccc2N=[N+]=[N-])N=C(c2ccc(OCCCO)cc2)O[C@@H]1c1ccccc1CN=[N+]=[N-]`, the composite z-score in [1] was determined as 0.736; in test [2], 1.08; in test [3], 0.052; in [4], 0.728; in [5], 0.632; in [6], 1.06. In addition, the composite z-score was 1.16 in test [7], 0.484 in [9] and 0.176 in [10]. For the same compound, the z-score in test [8] was -2.25 (inactive).

As for `COc1ccc([Si](C)(C)[C@H]2[C@H](CC(=O)N3CCC[C@H]3CO)O[C@@]3(C(=O)N(C)c4ccccc43)[C@@H]2C)cc1`, the composite z-score in test [1] is 0.735; in [2], 0.384; in test [3], -0.0375; in [4], -0.0959; in test [5], -0.711; in test [6] it was 0.63. In addition, the composite z-score in test [7] was determined as 1.4; in [9], 0.324; in test [10], 0.394. In addition, the z-score in test [8] was -0.0568 (inactive).
